Test results: the supplement of paper PMC11732987, “Enantioselective OTUD7B fragment discovery through chemoproteomics screening and high-throughput optimisation” (Communications Chemistry, 2025)

Experiments:
Assay in all cases: log2 ratio of Biotin-Ahx-Ub-VS probe labelling (fragment/DMSO); higher = less target engagement (more negative = stronger competition), active = hit call of the paper (q ≤ 0.05, log2 ratio ≤ -1)
Settings in all cases: compound concentration: 200 uM; treatment time: 3 h
[1] = target: T1, USP42 (UniProt Q9H9J4)
T1 sequence (whole entry): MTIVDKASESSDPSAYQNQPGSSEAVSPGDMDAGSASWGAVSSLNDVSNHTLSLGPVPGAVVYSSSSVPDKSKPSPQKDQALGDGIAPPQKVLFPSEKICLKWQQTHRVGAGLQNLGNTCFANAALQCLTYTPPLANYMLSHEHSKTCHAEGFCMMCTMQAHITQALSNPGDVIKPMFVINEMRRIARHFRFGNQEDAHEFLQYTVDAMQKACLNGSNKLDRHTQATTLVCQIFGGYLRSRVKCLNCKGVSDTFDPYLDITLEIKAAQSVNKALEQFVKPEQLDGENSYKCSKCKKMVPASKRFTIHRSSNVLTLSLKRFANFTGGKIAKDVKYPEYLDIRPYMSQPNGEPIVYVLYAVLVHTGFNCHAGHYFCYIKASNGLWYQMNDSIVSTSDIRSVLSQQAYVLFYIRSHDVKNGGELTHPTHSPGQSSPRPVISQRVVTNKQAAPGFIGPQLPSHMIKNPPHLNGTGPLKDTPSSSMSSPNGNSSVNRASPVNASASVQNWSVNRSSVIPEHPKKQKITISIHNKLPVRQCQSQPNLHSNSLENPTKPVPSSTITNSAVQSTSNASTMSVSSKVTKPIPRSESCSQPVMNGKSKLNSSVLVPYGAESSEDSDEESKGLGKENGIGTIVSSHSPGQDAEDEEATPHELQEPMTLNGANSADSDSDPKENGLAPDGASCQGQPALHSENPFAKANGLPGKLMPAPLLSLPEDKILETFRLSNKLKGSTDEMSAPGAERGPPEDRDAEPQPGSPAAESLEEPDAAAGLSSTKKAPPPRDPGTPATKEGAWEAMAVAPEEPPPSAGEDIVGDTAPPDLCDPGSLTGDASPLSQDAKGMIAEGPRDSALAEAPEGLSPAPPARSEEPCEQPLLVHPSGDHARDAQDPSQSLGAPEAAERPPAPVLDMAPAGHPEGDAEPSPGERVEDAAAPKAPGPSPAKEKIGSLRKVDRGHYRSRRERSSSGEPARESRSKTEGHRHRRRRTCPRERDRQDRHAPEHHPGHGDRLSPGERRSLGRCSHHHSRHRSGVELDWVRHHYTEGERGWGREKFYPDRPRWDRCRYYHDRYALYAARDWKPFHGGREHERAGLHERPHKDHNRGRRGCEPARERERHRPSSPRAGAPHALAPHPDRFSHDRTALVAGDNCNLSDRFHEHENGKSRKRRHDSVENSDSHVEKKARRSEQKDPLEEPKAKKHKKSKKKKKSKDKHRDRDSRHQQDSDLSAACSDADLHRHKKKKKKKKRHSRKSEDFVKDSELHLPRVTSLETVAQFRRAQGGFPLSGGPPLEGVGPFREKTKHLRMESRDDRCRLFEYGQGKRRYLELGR
Outline: (§1)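 Labelled DUBs were enriched with NeutrAvidin, digested with LysC and trypsin, and run by diaPASEF LC-MS/MS. The labelling used Biotin-Ahx-Ub-VS at 0.5 µM final for 1 h on HEK293T lysate (495 µg per sample) previously treated in triplicate with fragment at 200 µM or vehicle for 3 h. Values are average log2 fragment/vehicle ratios by unpaired t-test on global-median-normalised Spectronaut quantities of proteins with ≥2 unique peptides.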

[2] = target: USP46 (UniProt P62068)
Outline: as §1

[3] = target: T2, USP47 (UniProt Q96K76)
T2 sequence (whole entry): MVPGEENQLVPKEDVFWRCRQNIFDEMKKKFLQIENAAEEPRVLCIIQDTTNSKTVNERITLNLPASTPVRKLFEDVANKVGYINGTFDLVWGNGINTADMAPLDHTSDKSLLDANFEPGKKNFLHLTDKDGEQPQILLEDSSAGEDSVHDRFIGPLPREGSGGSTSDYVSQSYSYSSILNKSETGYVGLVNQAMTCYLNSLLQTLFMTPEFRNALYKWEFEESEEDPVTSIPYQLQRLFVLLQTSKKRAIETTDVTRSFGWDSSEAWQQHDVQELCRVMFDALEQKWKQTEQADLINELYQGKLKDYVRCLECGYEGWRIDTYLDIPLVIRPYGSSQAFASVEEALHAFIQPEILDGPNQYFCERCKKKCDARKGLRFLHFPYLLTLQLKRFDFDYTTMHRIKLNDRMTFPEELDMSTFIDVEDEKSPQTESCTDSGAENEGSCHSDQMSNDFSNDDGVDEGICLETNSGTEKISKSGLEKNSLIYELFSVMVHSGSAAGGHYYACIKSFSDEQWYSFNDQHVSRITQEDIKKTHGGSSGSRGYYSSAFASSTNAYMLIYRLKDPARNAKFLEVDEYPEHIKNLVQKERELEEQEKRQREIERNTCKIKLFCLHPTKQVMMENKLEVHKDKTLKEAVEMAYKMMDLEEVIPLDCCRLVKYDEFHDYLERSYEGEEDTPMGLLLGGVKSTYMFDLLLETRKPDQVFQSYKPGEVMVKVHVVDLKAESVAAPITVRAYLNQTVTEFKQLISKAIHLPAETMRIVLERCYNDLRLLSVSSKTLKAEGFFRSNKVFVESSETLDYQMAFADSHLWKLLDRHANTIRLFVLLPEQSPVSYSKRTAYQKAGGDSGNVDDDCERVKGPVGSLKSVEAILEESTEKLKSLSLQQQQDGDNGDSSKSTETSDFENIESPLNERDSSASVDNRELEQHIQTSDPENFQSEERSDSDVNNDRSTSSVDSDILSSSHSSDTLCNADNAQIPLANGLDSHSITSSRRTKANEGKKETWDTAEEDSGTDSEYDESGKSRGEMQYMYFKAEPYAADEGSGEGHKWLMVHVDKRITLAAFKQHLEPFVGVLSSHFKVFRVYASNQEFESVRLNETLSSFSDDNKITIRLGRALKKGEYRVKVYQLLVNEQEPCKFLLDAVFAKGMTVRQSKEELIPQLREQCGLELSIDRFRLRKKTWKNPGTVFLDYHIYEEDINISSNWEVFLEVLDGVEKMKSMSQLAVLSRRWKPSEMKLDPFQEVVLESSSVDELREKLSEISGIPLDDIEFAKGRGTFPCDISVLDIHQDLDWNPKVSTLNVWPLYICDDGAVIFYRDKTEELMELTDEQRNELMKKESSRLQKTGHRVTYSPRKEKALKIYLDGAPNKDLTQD
Outline: as §1

[4] = target: T3, USP48 (UniProt Q86UV5)
T3 sequence (whole entry): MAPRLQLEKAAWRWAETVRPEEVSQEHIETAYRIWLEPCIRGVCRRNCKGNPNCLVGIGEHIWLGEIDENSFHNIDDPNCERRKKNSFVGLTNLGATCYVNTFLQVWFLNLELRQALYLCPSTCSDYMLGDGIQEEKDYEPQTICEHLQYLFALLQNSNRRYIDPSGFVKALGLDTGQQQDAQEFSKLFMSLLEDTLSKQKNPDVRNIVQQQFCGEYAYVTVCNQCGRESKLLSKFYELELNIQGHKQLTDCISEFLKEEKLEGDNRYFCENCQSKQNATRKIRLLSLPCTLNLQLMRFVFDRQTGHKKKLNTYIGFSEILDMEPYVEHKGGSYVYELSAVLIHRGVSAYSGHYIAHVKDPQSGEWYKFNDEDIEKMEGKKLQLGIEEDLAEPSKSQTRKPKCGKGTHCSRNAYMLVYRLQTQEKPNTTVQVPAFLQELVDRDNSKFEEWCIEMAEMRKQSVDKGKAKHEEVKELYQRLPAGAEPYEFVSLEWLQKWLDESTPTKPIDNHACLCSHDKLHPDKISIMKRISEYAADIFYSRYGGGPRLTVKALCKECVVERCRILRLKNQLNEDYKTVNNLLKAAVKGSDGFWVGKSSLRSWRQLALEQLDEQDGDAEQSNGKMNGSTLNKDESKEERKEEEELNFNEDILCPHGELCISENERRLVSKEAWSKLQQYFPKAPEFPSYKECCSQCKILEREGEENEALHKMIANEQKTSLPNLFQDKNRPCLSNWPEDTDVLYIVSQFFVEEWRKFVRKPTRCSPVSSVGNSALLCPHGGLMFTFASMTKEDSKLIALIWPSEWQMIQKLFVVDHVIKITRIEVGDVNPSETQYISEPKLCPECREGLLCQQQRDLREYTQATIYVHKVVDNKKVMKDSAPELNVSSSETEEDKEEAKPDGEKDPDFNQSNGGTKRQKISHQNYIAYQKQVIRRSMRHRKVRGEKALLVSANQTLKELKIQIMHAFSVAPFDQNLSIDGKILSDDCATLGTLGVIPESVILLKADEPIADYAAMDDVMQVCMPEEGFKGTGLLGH
Outline: as §1

[5] = target: T4, USP5 (UniProt P45974)
T4 sequence (whole entry): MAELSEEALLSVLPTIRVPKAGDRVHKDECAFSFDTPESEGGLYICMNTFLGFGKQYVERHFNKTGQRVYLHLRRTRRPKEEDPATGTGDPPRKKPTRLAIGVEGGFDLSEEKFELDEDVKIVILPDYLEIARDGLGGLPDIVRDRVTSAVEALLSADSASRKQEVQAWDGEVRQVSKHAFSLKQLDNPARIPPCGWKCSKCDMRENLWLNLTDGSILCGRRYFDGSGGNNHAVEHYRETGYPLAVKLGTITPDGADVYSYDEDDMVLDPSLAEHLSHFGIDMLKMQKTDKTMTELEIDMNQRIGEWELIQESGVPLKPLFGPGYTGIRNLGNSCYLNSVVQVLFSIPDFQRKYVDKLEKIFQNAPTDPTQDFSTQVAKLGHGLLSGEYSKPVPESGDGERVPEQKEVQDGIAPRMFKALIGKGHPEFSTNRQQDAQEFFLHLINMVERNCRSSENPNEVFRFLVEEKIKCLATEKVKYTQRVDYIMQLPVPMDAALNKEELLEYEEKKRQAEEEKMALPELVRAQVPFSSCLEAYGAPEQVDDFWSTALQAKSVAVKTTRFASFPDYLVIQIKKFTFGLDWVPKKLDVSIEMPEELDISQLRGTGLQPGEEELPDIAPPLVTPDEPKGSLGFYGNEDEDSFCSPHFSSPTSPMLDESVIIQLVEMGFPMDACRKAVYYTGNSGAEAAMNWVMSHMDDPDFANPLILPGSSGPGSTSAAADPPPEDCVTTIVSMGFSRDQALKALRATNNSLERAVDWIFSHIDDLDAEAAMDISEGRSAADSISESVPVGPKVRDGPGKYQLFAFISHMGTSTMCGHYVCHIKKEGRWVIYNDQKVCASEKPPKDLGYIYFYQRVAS
Outline: as §1

[6] = target: USP54 (UniProt Q70EL1)
Outline: as §1

[7] = target: USP7 (UniProt Q93009)
Outline: as §1

[8] = target: T5, USP8 (UniProt P40818)
T5 sequence (whole entry): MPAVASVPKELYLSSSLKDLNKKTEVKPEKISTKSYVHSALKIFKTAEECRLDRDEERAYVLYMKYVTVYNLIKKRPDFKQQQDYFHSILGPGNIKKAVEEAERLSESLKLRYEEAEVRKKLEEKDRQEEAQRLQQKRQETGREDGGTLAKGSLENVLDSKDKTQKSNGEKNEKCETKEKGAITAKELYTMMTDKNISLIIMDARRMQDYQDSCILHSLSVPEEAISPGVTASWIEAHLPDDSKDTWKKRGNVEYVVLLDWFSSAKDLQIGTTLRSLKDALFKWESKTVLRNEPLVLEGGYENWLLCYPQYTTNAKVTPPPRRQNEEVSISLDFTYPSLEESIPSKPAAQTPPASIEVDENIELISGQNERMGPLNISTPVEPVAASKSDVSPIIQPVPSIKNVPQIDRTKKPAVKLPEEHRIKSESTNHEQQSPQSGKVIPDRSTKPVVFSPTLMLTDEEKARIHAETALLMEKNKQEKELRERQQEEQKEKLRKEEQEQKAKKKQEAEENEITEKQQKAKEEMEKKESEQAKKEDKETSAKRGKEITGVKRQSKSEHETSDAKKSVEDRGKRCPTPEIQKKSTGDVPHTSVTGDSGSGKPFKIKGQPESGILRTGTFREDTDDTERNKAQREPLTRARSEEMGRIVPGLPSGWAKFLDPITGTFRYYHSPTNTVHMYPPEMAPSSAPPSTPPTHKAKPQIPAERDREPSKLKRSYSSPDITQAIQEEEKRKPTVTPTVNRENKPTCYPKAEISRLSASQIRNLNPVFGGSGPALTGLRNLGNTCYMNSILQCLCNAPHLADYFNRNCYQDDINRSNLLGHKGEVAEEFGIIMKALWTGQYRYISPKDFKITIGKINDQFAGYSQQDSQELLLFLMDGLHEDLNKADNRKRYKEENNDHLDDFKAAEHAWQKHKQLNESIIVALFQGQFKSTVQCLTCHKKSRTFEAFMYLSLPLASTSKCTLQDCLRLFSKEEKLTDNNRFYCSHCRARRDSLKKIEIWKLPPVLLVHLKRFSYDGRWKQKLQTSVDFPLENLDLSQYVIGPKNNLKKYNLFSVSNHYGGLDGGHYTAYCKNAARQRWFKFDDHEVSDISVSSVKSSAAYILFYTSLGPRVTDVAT
Outline: as §1

[9] = target: USP9X (UniProt Q93008)
Outline: as §1

[10] = target: UniProt O00487
Outline: as §1

Measured: log2 ratio of Biotin-Ahx-Ub-VS probe labelling

Chain of USP9X (Q93008 whole entry): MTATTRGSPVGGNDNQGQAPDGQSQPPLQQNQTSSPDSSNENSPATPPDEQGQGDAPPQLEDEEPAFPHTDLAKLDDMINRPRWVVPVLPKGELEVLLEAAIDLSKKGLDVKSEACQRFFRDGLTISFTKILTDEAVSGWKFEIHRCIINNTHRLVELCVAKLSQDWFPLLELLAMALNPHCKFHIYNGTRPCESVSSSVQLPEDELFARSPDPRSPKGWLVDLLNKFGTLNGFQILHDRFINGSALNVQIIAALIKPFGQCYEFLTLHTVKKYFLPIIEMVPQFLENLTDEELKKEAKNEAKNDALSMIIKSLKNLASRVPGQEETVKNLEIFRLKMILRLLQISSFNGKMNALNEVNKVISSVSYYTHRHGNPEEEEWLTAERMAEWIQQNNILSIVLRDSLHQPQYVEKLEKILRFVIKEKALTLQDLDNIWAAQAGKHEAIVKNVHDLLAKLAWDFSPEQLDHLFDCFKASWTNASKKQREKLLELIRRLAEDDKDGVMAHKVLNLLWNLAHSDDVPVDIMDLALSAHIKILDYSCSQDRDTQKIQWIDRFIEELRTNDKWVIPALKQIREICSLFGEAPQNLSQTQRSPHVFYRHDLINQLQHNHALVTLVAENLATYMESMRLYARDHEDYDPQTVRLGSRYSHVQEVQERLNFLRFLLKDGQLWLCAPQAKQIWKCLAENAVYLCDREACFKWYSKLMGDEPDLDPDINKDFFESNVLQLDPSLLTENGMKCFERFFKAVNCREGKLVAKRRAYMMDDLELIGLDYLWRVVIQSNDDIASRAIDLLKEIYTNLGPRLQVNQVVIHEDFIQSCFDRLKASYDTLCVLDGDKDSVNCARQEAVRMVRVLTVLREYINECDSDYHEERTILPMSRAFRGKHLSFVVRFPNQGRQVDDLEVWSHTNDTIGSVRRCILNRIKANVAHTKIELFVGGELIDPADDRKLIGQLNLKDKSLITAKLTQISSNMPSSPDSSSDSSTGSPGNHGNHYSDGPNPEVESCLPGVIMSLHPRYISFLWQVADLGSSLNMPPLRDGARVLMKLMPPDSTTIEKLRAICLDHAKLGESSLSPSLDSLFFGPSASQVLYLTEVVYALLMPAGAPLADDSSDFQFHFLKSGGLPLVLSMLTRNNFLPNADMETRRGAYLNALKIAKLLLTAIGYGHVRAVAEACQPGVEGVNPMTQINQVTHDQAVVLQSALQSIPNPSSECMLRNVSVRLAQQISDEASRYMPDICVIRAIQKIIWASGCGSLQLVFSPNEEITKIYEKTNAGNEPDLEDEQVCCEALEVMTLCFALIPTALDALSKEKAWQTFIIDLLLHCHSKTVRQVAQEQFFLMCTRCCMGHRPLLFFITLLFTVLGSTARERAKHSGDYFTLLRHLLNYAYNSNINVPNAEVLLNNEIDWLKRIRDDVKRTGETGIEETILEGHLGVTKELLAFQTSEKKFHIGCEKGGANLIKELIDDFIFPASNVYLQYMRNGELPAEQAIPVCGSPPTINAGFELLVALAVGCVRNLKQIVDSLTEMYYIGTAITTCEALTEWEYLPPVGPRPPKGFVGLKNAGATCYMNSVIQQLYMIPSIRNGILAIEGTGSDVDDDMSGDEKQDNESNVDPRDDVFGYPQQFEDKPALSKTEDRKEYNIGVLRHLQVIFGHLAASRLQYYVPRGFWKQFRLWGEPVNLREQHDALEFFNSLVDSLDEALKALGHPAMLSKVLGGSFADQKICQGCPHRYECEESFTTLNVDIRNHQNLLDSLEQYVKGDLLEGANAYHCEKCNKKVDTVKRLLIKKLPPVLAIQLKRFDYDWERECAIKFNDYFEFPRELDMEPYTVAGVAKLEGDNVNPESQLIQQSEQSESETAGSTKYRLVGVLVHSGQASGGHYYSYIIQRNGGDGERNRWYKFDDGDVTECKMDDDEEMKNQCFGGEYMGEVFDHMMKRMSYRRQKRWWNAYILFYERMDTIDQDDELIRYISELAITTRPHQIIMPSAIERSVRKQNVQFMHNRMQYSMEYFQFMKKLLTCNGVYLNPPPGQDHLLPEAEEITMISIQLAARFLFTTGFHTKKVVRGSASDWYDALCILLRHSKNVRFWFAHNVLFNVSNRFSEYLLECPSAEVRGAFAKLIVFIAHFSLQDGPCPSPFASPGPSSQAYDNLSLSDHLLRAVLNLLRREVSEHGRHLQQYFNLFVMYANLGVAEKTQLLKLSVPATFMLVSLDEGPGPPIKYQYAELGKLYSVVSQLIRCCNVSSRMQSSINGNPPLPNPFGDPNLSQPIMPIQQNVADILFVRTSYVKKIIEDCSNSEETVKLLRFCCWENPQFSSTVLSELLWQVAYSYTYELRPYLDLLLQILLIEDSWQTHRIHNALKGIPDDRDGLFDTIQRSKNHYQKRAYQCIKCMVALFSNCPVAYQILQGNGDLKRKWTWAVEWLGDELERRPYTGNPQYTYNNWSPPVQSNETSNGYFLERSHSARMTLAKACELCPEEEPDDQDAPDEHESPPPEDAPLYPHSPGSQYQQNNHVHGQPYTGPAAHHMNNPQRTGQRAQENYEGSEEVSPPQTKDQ
Chain of USP54 (Q70EL1 whole entry): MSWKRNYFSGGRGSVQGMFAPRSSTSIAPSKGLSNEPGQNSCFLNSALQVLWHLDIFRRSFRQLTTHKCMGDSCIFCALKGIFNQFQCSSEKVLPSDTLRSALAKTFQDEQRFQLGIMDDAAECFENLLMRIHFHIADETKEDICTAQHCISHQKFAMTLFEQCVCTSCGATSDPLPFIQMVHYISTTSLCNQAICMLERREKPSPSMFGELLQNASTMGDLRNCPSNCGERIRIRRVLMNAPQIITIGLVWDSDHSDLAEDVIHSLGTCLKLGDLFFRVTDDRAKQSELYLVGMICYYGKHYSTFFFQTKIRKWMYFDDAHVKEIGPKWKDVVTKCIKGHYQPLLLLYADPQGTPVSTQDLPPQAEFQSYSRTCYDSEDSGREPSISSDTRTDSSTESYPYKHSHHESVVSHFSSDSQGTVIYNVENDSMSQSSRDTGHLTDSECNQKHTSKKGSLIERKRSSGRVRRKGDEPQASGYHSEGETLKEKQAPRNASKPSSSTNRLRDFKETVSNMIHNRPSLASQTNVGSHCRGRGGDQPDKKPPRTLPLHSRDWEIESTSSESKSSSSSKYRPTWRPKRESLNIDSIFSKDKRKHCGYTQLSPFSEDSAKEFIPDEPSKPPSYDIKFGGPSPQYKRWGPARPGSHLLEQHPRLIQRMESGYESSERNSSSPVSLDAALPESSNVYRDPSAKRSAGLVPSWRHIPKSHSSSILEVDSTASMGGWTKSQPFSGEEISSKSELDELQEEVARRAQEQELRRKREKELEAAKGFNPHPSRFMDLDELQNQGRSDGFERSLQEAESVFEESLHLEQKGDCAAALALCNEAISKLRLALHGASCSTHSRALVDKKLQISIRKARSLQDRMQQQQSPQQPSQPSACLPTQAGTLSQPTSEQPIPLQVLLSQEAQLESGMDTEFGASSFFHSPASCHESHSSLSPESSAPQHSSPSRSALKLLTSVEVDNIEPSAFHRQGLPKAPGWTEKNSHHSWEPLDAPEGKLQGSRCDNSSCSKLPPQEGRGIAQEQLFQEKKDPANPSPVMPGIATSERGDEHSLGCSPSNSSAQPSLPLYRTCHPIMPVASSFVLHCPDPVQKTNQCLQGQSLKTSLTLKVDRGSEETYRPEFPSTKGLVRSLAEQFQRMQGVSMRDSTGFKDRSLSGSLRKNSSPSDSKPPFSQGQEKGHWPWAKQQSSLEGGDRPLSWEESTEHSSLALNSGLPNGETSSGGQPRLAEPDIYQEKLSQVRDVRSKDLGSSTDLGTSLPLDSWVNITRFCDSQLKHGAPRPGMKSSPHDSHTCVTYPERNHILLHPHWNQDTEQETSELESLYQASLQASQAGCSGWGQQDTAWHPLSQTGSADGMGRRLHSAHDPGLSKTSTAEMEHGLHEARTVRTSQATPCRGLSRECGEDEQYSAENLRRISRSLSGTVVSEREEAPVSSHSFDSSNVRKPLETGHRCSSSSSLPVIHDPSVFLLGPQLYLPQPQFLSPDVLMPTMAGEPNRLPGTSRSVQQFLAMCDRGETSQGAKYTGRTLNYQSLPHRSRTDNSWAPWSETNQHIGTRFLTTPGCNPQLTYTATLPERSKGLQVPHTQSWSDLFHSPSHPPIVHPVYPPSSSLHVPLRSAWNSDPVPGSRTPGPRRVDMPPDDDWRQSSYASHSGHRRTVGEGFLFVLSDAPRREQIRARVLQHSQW
Chain of UniProt O00487 (O00487 whole entry): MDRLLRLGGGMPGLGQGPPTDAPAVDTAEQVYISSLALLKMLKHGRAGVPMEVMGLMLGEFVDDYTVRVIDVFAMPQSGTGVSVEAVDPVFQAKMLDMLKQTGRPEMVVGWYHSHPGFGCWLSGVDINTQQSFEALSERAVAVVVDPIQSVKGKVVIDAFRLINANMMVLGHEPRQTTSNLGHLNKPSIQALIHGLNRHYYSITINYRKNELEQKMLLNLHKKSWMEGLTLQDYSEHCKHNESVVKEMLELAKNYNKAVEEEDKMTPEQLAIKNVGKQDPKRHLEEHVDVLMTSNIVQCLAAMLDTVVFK
Chain of USP46 (P62068 whole entry): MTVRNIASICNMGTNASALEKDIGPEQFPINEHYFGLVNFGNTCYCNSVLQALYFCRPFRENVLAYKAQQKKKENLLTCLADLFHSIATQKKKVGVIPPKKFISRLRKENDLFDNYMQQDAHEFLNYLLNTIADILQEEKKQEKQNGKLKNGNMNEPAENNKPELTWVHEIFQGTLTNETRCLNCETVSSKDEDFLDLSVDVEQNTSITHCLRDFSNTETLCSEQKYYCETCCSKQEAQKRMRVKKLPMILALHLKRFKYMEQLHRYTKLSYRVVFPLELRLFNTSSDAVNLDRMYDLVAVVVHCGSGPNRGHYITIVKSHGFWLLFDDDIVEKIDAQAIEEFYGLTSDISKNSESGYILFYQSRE

O=C(CCl)N(C1=CCCCC1)C1CC1
inactive: [1] 0.331 | [2] -0.1 | [3] -0.571 | [4] -0.64 | [5] 0.124 | [6] 0.551 | [7] -0.612 | [8] -0.00831 | [9] -0.0905 | [10] -0.232
